Measured values reported in the supplement of paper PMC6555819.

Assays:
Experiment in all cases: PBM binding z-score (relative to random genomic background probes); higher = stronger binding; sequences stand for … in GC…GCGATTGACAGCGTAGAATGAAGG
[1] = test system: FXR:RXRa (NR concentration 270 nM, RXRa partner concentration 90 nM)
In short: (§1)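 Custom Agilent 4×180K protein-binding microarrays carried double-stranded probes, each with a 34-nt variable region. These regions held direct-repeat seeds, single-nucleotide variants, half-site ablations and random human genomic background sequences. Ligand-free nuclear receptor dimers were incubated on the arrays for 1 h, antibodies against each partner (one per run) detected binding, and scanned fluorescence was regression-normalized. Binding z-scores take the random background probes as reference.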

[2] = test system: LXRa:RXRa (NR concentration 270 nM, RXRa partner concentration 90 nM)
In short: as §1

[3] = test system: LXRa homodimer (NR concentration 270 nM)
In short: as §1

[4] = test system: LXRb:RXRa (NR concentration 270 nM, RXRa partner concentration 90 nM)
In short: as §1

[5] = test system: LXRb homodimer (NR concentration 270 nM)
In short: as §1

[6] = test system: PPARa:RXRa (NR concentration 270 nM, RXRa partner concentration 90 nM)
In short: as §1

[7] = test system: PPARg:RXRa (NR concentration 180 nM, RXRa partner concentration 90 nM)
In short: as §1

[8] = test system: PPARg:RXRa 270nM:90nM, anti-RXR (NR concentration 270 nM, RXRa partner concentration 90 nM)
In short: as §1

[9] = test system: PPARg:RXRa 30nM:10nM, anti-RXR (NR concentration 30 nM, RXRa partner concentration 10 nM)
In short: as §1

[10] = test system: PPARg:RXRa 90nM:30nM, anti-RXR (NR concentration 90 nM, RXRa partner concentration 30 nM)
In short: as §1

[11] = test system: PPARg:RXRa DBDmut IVT, anti-RXR (DBD mutation: RXRa K156A/R161A, NR concentration 270 nM, RXRa partner concentration 90 nM)
In short: as §1

[12] = test system: PPARg:RXRa IVT, anti-PPARg (NR concentration 270 nM, RXRa partner concentration 90 nM)
In short: as §1

[13] = test system: PPARg DBDmut:RXRa IVT, anti-PPARg (DBD mutation: PPARg1 K132A/R137A, NR concentration 270 nM, RXRa partner concentration 90 nM)
In short: as §1

[14] = test system: PPARg DBDmut IVT, anti-PPARg (DBD mutation: PPARg1 K132A/R137A, NR concentration 270 nM)
In short: as §1

[15] = test system: PPARg homodimer (NR concentration 180 nM)
In short: as §1

[16] = test system: PXR:RXRa (NR concentration 270 nM, RXRa partner concentration 90 nM)
In short: as §1

[17] = test system: PXR homodimer (NR concentration 270 nM)
In short: as §1

[18] = test system: RARa:RXR (NR concentration 270 nM, RXRa partner concentration 90 nM)
In short: as §1

[19] = test system: RARa homodimer (NR concentration 270 nM)
In short: as §1

[20] = test system: RARb:RXRa (NR concentration 270 nM, RXRa partner concentration 90 nM)
In short: as §1

Row | Sequence | PBM binding z-score [1] | PBM binding z-score [2] | PBM binding z-score [3] | PBM binding z-score [4] | PBM binding z-score [5] | PBM binding z-score [6] | PBM binding z-score [7] | PBM binding z-score [8] | PBM binding z-score [9] | PBM binding z-score [10] | PBM binding z-score [11] | PBM binding z-score [12] | PBM binding z-score [13] | PBM binding z-score [14] | PBM binding z-score [15] | PBM binding z-score [16] | PBM binding z-score [17] | PBM binding z-score [18] | PBM binding z-score [19] | PBM binding z-score [20]
1 | GCTAGCAGGCCATTTGGGTCACTCAGTGACGGGC | 0.0736 | -0.00862 | -0.609 | -0.133 | -1.43 | 1.14 | 0.272 | 0.402 | -0.825 | -0.0196 | 1.94 | 2.44 | -0.601 | -0.52 | -0.213 | 0.3 | -0.321 | 0.684 | -0.725 | 1.44
2 | CCTCGGAGGACAGAAGGTCAGGGCTGTCCGCTTT | 1.42 | 1.47 | 0.0831 | 1.07 | -1.01 | 2.17 | -0.206 | 1.07 | -0.426 | 0.349 | -0.131 | 0.148 | -1.5 | -1.83 | 1.43 | 1.65 | -0.651 | 2.13 | 0.0268 | 3.47
3 | CAAGACAGGTGAAAGGTAACTCAGTCTGGTACGC | 1.04 | 1.14 | -0.209 | 0.929 | 0.289 | 3.73 | 5.4 | 5.94 | 4.14 | 6.08 | 1.61 | 2.88 | 0.223 | 0.183 | 0.995 | 1.09 | 0.0379 | 1.92 | 0.108 | 1.57
4 | TTACCAAGGTGAGCTGAGGTCGTTAATCCAACTC | 1.47 | 0.747 | -0.294 | 0.852 | -1.14 | 1.4 | 0.0208 | 0.655 | 0.0433 | 0.306 | 1.09 | 1.7 | -0.772 | -1.04 | -0.219 | 4.5 | 0.182 | 1.51 | -0.951 | 1.59
5 | CCGAGTAGGGTATGGGGCATTCAGGCAACGGTGA | -0.164 | -0.318 | -0.305 | 0.261 | -0.00353 | 1.14 | 2.09 | 3.6 | 1.5 | 3.18 | 0.659 | 1.58 | -0.658 | -0.796 | 0.951 | -0.379 | -0.14 | -0.154 | 0.135 | 0.278
6 | ATCTCTAGGTAAGACTCAGTGCAGTGAAGAACGC | 0.188 | 0.383 | 0.212 | -0.0859 | 0.687 | -0.163 | -0.0807 | 0.0157 | 0.104 | -0.0649 | 1.64 | 0.686 | 0.237 | 0.958 | 0.398 | 0.339 | 0.592 | 0.223 | 0.328 | -0.152
7 | GCTCGCAGGACAAGGTCAGAGCTTTGTCCGTAGA | 1.42 | 1.47 | -0.546 | 1.08 | -1.31 | 2.19 | -0.311 | 0.692 | -0.968 | -0.0202 | -0.189 | 0.355 | -1.69 | -1.23 | -0.0307 | 1.35 | -0.47 | 1.6 | -1.24 | 3.05
